# PKM2 activator: PKM2 (human) enzyme activation. AID 1631. purified PKM2, Kinase-Glo ATP luminescence, activation; response scale: 0% is enzyme alone, no compound. Potency, µM (doses to about 57.5 µM), without a hit: at the top dose activation, most hits filed as activators. P14618. hit rate 0.34% among 260,000; also: potency is read from the fitted curve at half-maximal effect; % is scaled to controls: 0 for no effect and ±100 for the full control effect; nearly all actives have a fitted effect of over 55% in size
# Target sequence (P14618 whole entry, looked up): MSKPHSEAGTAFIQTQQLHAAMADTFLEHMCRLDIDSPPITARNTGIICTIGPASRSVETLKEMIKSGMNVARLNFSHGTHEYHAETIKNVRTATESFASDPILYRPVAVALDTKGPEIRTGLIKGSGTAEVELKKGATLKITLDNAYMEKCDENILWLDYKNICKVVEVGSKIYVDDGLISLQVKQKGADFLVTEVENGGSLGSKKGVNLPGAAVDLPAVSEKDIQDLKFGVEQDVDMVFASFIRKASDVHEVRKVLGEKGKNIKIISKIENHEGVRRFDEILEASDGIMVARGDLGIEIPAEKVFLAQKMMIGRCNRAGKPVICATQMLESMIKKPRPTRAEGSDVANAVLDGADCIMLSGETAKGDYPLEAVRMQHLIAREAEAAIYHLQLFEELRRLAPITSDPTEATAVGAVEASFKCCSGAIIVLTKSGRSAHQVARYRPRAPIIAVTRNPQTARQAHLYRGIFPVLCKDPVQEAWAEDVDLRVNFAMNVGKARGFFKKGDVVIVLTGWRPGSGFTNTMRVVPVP
#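 Kinase-Glo luminescence reports ATP generated from ADP (0.1 mM) and PEP (0.5 mM) by purified hPK-M2 after 1 h at room temperature, pH 7.2 imidazole buffer; intermediate enzyme activity allows detecting inhibitors and activators.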
# a7 integrin act: integrin-mediated muscular dystrophy alleviation activation; AID 624291; hit rate 0.064% among 350,000; alpha7betagal myoblasts, beta-gal FDG fluorescence, 48 h; Potency, µM (highest dose often 38.3 µM), for inactives: at the highest dose activation, hits mostly activators;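 also: potency is read from the fitted curve at half-maximal effect; 100% = response of the positive control SU9516; nearly all actives have a fitted effect of over 60% in size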
#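 alpha7betagal+/- myoblasts (passage 13, 250/well) treated 48 h at 37C with compounds at 1:260 dilution of DMSO stock. Lysed, then beta-galactosidase activity read as FDG fluorescence (ex 480/em 540) after 30 min, with pre-read for autofluorescence.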
# USP2a inh: inhibitors of human ubiquitin-specific protease USP2a; O75604; USP2 core, Ub-CHOP2 coupled fluorogenic reporter, 485/531; Potency, µM (titrated, usually from 38.3 µM), for the others: top-dose activity change, negative = inhibition, usual class: inhibitors; hit rate 0.01% among 330,000;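 also: potency is read from the fitted curve at half-maximal effect; plate controls were DMSO wells for no effect and full inhibition by NEM control for full effect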
#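 USP2 core (10nM final) preincubated 30min RT with compound in 20mM Tris-HCl pH 8.0, 2mM CaCl2, 2mM beta-mercaptoethanol, 0.05% CHAPS; 25nM Ub-CHOP2 plus 25nM reporter substrate added, fluorescence (Ex485/Em531) read after 60min.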
# ClpP mod: qHTS Assay for Activators of ClpP; ATP-dependent Clp protease proteolytic subunit (Bacillus subtilis (strain 168)), P80244; purified B. subtilis ClpP, FRET peptide cleavage, 20 min; Potency, µM (titrated, usually from 57.5 µM), without a hit: top-dose activity change, negative = active; hit rate 1.9% among 340,000; AID 651965, 2013; active = well fitted falling curve with a large enough effect; inconclusive = small, poorly fitted or top-dose-only effect; inactive = no such curve, though single readings can be large or run the other way; also: potency is read from the fitted curve at half-maximal effect; the source files actives as falling curves though it sought activators and does not explain the sign; nearly all actives have a fitted effect of over 65% in size
#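 FRET quenching reversal measured ClpP activation: 10 microg/mL B. subtilis ClpP at pH 8 with the FRET-FV decapeptide, read at 430 nm after 320 nm excitation. The 20-min minus 0-min signal was scaled between DMSO/no-enzyme wells and ADEP (5.8 microM final).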
# Pin1 inh: blocks the human prolyl isomerase Pin1; Q13526; Pin1 FP peptide displacement, HiFluor488, 10 min; Potency, µM (titrated, usually from 115 µM), without a hit: top-dose activity, negative = inhibition, most hits filed as inhibitors; hit rate 0.009% among 390,000; AID 504891; active = well fitted inhibition curve with a large enough effect in the polarisation, with a control signal flat, not every such curve was filed as active; inconclusive = small, poorly fitted or top-dose-only effect, or effect the other way, or a change in a side signal; inactive = no such curve, though single readings can be large or run the other way; the % refers to the polarisation; also: potency is read from the fitted curve at half-maximal effect; % is scaled to controls: 0 for no effect and ±100 for the full control effect
# Target sequence (Q13526 whole entry, looked up): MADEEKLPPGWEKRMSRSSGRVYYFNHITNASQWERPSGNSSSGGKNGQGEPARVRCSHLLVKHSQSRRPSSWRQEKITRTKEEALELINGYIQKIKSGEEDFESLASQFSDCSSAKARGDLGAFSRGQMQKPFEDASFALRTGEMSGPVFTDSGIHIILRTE
# IL2 activator: activates IL-2 in a cell-based reporter assay | hit rate 0.065% among 360,000 | IL-2 activation reporter assay, cell-based qHTS; stimulated with anti-CD3/CD4/CD28 beads; in transgenic mouse T cells | activation, % (series mostly up to about 46 µM) | AID 652025; in the data active = activation above about 50%; inconclusive = mostly about 30% to 49%; also: 0% is about no effect
#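 EGFP and DsRed fluorescence is measured by plate cytometry in unstimulated transgenic mouse T cells exposed to compound for 60 minutes, then stimulated 18 hours at 37 degrees C with anti-CD3/anti-CD4 beads plus anti-CD28.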
# * hit, by the source's call; ? = inconclusive; · = no result shown; [ ] = another dose, or the depositor's remark. A selection: hits, their analogues and other compounds. The true share with any hit is near 1.9%. Unless noted, calls follow the shape of the dose curve; as a rule, active = well fitted curve in the direction sought with a large enough effect; inconclusive = small, poorly fitted or top-dose-only effect, or another doubt; inactive = no such curve, though single readings can be large; an effect the other way counts as inactive or inconclusive.
SMILES,PKM2 activator,a7 integrin act,USP2a inh,ClpP mod,Pin1 inh,IL2 activator
COc1ccc2oc(C(=O)OC(C)C(=O)N(C)c3ccccc3)c(C)c2c1 (stereo unspecified),·,6.6%,-2.7%,22.4µM*,-0.6%,-1.2
CC(C)(C)OC(=O)NCc1nnc(-c2cc3ccccc3[nH]2)o1,·,·,·,·,3.1%,·
O=C(NCCN1CCCCC1)c1ccc(Cn2c(SCc3ccc(F)cc3)nc3cccnc32)cc1,·,·,·,31.6µM*,-7.1%,·
COc1cc(OC)c2c(C)cc(=O)oc2c1C(CCN1CCN(c2ccccc2)CC1)c1ccc2c(c1)OCO2 (stereo unspecified),-3.2%,9.7%,1.4%,31.6µM*,6.4%,-0.3
COc1ccc(C2c3c(nc(CCc4ccccc4)[nH]c3=O)Oc3ccc4ccccc4c32)cc1OC (stereo unspecified),·,·,·,·,57.9%,·
CCn1c(SCC(=O)Nc2ccccc2)nc2c1c(=O)n(C)c(=O)n2C,7.94µM*,8.3%,-2.6%,0.5%,2.5%,-1.6
O=C1C[C@@H](c2ccccc2Cl)N1S(=O)(=O)c1ccccc1[N+](=O)[O-],·,·,·,·,-8.7%,·
COc1ccc2cc(C(c3nnnn3CC3CCCO3)N3CCOCC3)c(=O)[nH]c2c1 (stereo unspecified),0.4%,0.8%,0.6%,25.1µM*,-0.7%,1.0
CN(C=O)c1cc([N+](=O)[O-])ccc1OCc1ccccc1,·,19.3%,·,0.1%,-4.0%,-1.8
COc1ccc2c(n1)Sc1nc3ccccc3nc1N2,-5.5%,-10.0%,11.8%,·,?,259.7*
COc1cc2c(C#N)c(N3CCc4ccccc4C3)nc(N)c2c(N)n1,-2.1%,-12.0%,-0.6%,28.2µM*,-0.6%,-1.6
COc1ccc2c(c1)c(=O)oc1cc(OCC(=O)N3CCc4ccccc4C3)ccc12,11.1%,-23.2%,-1.5%,4.47µM*,?,-1.6
COC(=O)C1C(=O)c2c([nH]c(C(=O)OCCOC(C)C)c2C)CC1C (stereo unspecified),1.6%,-13.5%,-0.5%,31.6µM*,2.2%,-2.5
O=S(=O)(c1cccs1)N1CCN(Cc2nc3ccccc3s2)CC1,22.4µM*,-27.7%,3.0%,-2.6%,3.2%,0.9
COc1cc(C=CC(=O)OCC=Cc2ccc3c(c2)OCO3)cc(OC)c1OC,·,41.4%,·,28.2µM*,0.2%,-3.3
CCOC(=O)C1=C(C)NC(C)=C(C(=O)OCC)C1C(=O)O,0.2%,1.9%,-0.4%,0.4%,-7.2%,-1.6
CCOc1ccc(/C=C/C(=O)Nc2ccc(OC)cc2[N+](=O)[O-])cc1,-0.4%,18.7%,2.7%,10µM*,?,114.0*
O=S(=O)(NCC1CCN(c2ccc(S(=O)(=O)N3CCOCC3)cc2)CC1)c1ccccc1,0.7%,-65.3%,-3.9%,-29.2%,4.6%,-2.5
CCOc1ccc2nc(NC(=O)CSc3ccc(Cl)cc3)sc2c1,1.6%,2.9%,1.2%,-2.7%,4.3%,-0.5
O=C(c1cnn2c1NC(=C1CC1)C=C2C(F)F)N1CCc2ccccc21,·,·,·,1.4%,·,·
O=C(NCCc1ccccc1)c1nn(-c2ccc(F)cc2)nc1CO,·,·,·,?,-5.7%,·
COc1ccc(Cn2c(SCc3ccc(C(=O)NCc4ccc(C)cc4)cc3)nc3cccnc32)cc1,·,·,·,31.6µM*,?,·
O=C(Nc1ncc2c(n1)CC(c1ccco1)CC2=O)c1ccco1 (stereo unspecified),28.2µM*,-4.5%,8.2%,·,?,-1.5
COc1ccc2c(c1)c(=O)oc1cc(OCC(=O)N3CCCC(C)C3)ccc12 (stereo unspecified),0.4%,4.5%,-3.7%,?,-3.1%,0.2
CN(CC(=O)N1CCOCC1)S(=O)(=O)c1cc(Cl)ccc1Cl,·,0.0%,7.3%,·,0.7%,1.1
SMILES,PKM2 activator,a7 integrin act,USP2a inh,ClpP mod,Pin1 inh,IL2 activator
CCc1cccc2c(C(O)c3c[nH]c4ccccc34)c[nH]c12 (stereo unspecified),·,·,·,-18.1%,·,·
COc1cccc(-n2c(C)nc3c(cnn3-c3ccc(C)c(C)c3)c2=O)c1,·,·,·,-1.4%,6.7%,·
COC(=O)[C@@]1(Cc2ccc(F)cc2)[C@H]2c3cc(C(=O)N4CCCC4)n(Cc4ccc(C)o4)c3C[C@H]2CN1C(=O)c1ccccc1,12.6µM*,·,·,-3.9%,·,-0.7
COc1ccc(CC(=O)NCc2cccc(CNC(=O)Cc3ccc(OC)c(OC)c3)c2)cc1OC,0.8%[11.5 µM],-2.8%,2.2%,-0.1%,8.1%,-0.3
CCOC(=O)CSc1nnc(-c2ccoc2C)n1-c1ccc(C)cc1,1.5%,-52.5%,-1.7%,0.3%,2.2%,1.1
CCOc1ccc2nc(N/C(N)=N/C(=S)Nc3ccc(C)c(C)c3)nc(C)c2c1,-2.6%,0.8%,2.1%,25.1µM*,-2.2%,-0.3
O=C(NCc1ccccc1Cl)c1cnc2n(c1=O)CCS2,-0.9%,9.9%,4.2%,-4.0%,-13.3%,-2.9
O=C(NCCCn1ccnc1)c1ccc2ccccc2c1,-14.5%,0.6%,0.9%,-4.2%,-8.8%,-1.4
Cc1ccccc1Nc1nnc(SCC(=O)Nc2ccccc2[N+](=O)[O-])s1,12.6%,-15.9%,2.2%,31.6µM*,-6.2%,-5.9
CCOc1cc2c(C#N)c(N3CCCCC3)nc(N)c2c(N)n1,11.0%,-19.0%,5.7%,25.1µM*,?,-4.0
COc1ccc(NS(=O)(=O)c2ccc(NC(=O)c3ccc(N(C)S(C)(=O)=O)cc3)cc2)c(OC)c1,14.9%,-7.5%,-0.3%,25.1µM*,1.2%,-4.5
COC(=O)c1ccccc1NC(=O)c1ccc(F)cc1F,·,·,·,·,34.6%,·
CC1CCCCN1C(=O)COC(=O)c1ccc(S(C)(=O)=O)c([N+](=O)[O-])c1 (stereo unspecified),·,·,·,-1.5%,1.7%,·
Cc1ccc(-n2nc(CO)c(C(=O)NCc3cccnc3)n2)cc1,·,·,·,7.94µM*,-6.5%,·
CCOC(=O)c1ccc(-n2c(N)c(C(=O)OC)c3nc4ccccc4nc32)cc1,·,·,·,2.82µM*,?,·
Cn1c(C(=O)NCC2CCCO2)cc2c(=O)[nH]c3ccccc3c21 (stereo unspecified),2.8%,6.1%,-1.2%,22.4µM*,5.7%,-0.2
Cc1ccc(OCc2ccc(-c3nc(C#N)c(NCc4ccccc4Cl)o3)o2)cc1,·,·,·,25.1µM*,11.4%,·
COc1ccc(N=c2oc3cc(O)ccc3cc2C(=O)NCC2CCCO2)c(OC)c1 (stereo unspecified),2.1%,6.1%,5.8%,25.1µM*,?,5.8
CCCCn1c(N)c(N(CC(C)C)C(=O)CSCc2c(C)noc2C)c(=O)[nH]c1=O,·,5.6%,-5.5%,28.2µM*,3.4%,1.4
CC1(C)CC(=O)C=C(Nc2ccc(C(=O)O)c(O)c2)C1,·,10µM*,0.8%,·,-0.5%,-0.7
CCCCCCCCN1[C@@H](CC(=O)OC)c2ccc(/C=C/C(=O)OC)cc2S1(=O)=O,·,·,·,-8.1%,·,·
CC(=O)NC(Cc1cccc(C)c1)C(=O)NC1CCN(c2ncccc2[N+](=O)[O-])CC1 (stereo unspecified),-9.8%,-6.0%,-0.3%,15.8µM*,1.1%,1.9
C#CC1(O)CCC2C3CCc4cc(O)cc(C)c4C3CCC21C (stereo unspecified),·,-12.5%,·,31.6µM*,-8.4%,-5.7
CCN(C(=O)COC(=O)c1ccc2c(c1)OCO2)c1ccc(F)cc1,·,15.1%,0.6%,28.2µM*,4.4%,-2.0
O=C(Nc1cc(S(=O)(=O)N2CCCCCC2)ccc1OCC(F)(F)F)C1CCC1,4.5%,26.0%,0.5%,1.6%,7.4%,-0.5

# Screening data as filed in PubChem.
